Bioassay records (PubChem)
nsP2pro primary: blocks chikungunya virus nsP2 protease peptide cleavage. actives 1.1% (n = 31,000). Q8JUX6. FRET peptide cleavage, nsP2pro, fluorescence 1 h. Potency, µM (series often up to 24.9 µM), for inactives: top-dose activity change, negative = inhibition, actives largely listed as inhibitors; also: nearly all actives have a fitted effect of over 60% in size
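Purified recombinant nsP2pro (150 nM final) in 10 mM Tris-HCl pH 8.0 with 0.01% Tween 20 was preincubated 15 min at room temperature with compound (7 concentrations, up to 25 uM). FRET peptide 2 substrate (2.5 uM final) was then added; fluorescence was read after 1 h.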
nsP2 cell sec: secondary cell-based test for CHIKV nsP2 protease inhibitors. cell-based CHIKV nsP2 protease reporter assay. actives 10% (n = 450). shares compounds with nsP2pro primary. Potency, µM (series often up to 51.1 µM), for inactives: at the highest dose activity change, negative = inhibition, actives largely listed as inhibitors; also: nearly all actives have a fitted effect of over 70% in size
Target sequence (Q8JUX6 220-798 limits assumed): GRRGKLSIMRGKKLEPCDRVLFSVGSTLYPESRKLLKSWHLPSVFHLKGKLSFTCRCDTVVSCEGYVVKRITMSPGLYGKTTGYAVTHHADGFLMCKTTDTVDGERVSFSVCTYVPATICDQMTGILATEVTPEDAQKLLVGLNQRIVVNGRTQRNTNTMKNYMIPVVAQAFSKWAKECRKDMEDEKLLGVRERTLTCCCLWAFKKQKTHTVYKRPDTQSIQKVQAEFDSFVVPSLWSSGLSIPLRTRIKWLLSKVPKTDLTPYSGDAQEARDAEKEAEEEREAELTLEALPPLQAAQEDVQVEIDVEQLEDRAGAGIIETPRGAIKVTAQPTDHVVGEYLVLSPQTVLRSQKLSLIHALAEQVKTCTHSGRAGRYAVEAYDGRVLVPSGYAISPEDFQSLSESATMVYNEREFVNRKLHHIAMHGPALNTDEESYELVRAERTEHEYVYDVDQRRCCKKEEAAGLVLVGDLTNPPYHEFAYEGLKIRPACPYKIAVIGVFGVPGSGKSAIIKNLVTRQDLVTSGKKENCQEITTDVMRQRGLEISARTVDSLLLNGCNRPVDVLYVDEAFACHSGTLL
CHIKV NSP2 FL: selectivity test for CHIKV nsP2 protease inhibitors: full-length NSP2. shares compounds with nsP2pro primary. Full-length CHIKV NSP2 protease enzymatic counterscreen. Potency, µM (titrated, usually from 50.7 µM), without a hit: at the highest dose activity change, negative = inhibition, actives largely listed as inhibitors. actives 39% (n = 410). AID 1964101; also: nearly all actives have a fitted effect of over 65% in size
Furin counter: inhibits human furin in a CHIKV nsP2 protease selectivity counterscreen; shares compounds with nsP2pro primary; Recombinant human furin enzymatic counterscreen, fluorogenic substrate; Potency, µM (highest dose often 50.6 µM), inactives show at the top dose activity change, negative = inhibition, usual class: inhibitors; actives 6% (n = 410)
nsP2 NS23 pep: selectivity test for CHIKV nsP2 protease inhibitors: endogenous NS2/3 peptide. Purified CHIKV nsP2 protease, endogenous NS2/3 peptide cleavage. actives 34% (n = 410). AID 1964103. shares compounds with nsP2pro primary. Potency, µM (top dose mostly 51 µM), without a hit: at the highest dose activity change, negative = inhibition, most hits filed as inhibitors; also: nearly all actives have a fitted effect of over 55% in size
Papain counter: selectivity counter-screen for CHIKV nsP2 protease inhibitors: papain; shares compounds with nsP2pro primary; purified papain protease activity, enzymatic inhibition; Potency, µM (titrated, usually from 51 µM), inactives show at the top dose activity change, negative = inhibition, most hits filed as inhibitors; actives 5% (n = 410); AID 1964104
nsP2pro confirm: CHIKV nsP2 protease inhibition, confirmatory qHTS. shares compounds with nsP2pro primary. CHIKV nsP2 protease enzymatic activity, qHTS. Potency, µM (titrated, usually from 25.5 µM), inactives show at the highest dose activity change, negative = inhibition, hits mostly inhibitors. actives 43% (n = 410); also: nearly all actives have a fitted effect of over 75% in size
HCV NS3 4A cs: inhibits HCV NS3/4A protease in an nsP2pro selectivity counterscreen; shares compounds with nsP2pro primary; HCV NS3/4A protease biochemical counterscreen; Potency, µM (highest dose often 50.9 µM), usual class: inhibitors; actives 20% (n = 410); AID 1964106; also: nearly all actives have a fitted effect of over 55% in size
Numbers without * were called inactive; i = inactive; ? = inconclusive; [ ] = dose if it differs, or a comment. This is one part of a sample in which hits are shown more often than they occur. Calls follow the shape of the full dose curve. % is scaled to controls: 0 for no effect and ±100 for the full control effect; potency is read from the fitted curve at half-maximal effect.

SMILES	nsP2pro primary	others
Cc1ccsc1C1N=C(Nc2nc3ccccc3o2)NC2=C1C(=O)CCC2 (centres undefined)	i
CC(=O)N1CCC(N2CCOC[C@H]2c2ncc(-c3ccncc3)[nH]2)CC1	i
O=C(CSc1ncc(S(=O)(=O)c2ccc(Br)cc2)c(=O)[nH]1)NCc1ccccc1Cl	26%
O=C1Nc2ccccc2CN(CC2CC2)C12CCNC2 (centres undefined)	-7%[39.2 µM]
C[C@]12CCC3=C4CCC(=O)C=C4CC[C@H]3[C@@H]1CC[C@@]2(O)CC#N	-5%
CCS(=O)(=O)c1ncc(Cl)c(C(=O)N(Cc2ccccc2)Cc2ccco2)n1	11µM*	nsP2 cell sec=3.3µM*;CHIKV NSP2 FL=16µM*;Furin counter=-3%;nsP2 NS23 pep=5.2µM*;Papain counter=-6%;nsP2pro confirm=4.5µM*;HCV NS3 4A cs=i
CC1=CC(=O)C[C@H]2[C@@H]1CC[C@@H](C)[C@]21CO[C@H](c2ccoc2)C1=O	?	nsP2 cell sec=1%[33.5 µM];CHIKV NSP2 FL=-21%[33.5 µM];Furin counter=6%[33.5 µM];nsP2 NS23 pep=i;Papain counter=-5%[33.5 µM];nsP2pro confirm=10%[16.7 µM];HCV NS3 4A cs=i
O=S(=O)(Nc1cnc2ccccc2c1)c1ccc(NCc2cccc(Cl)c2O)cc1	-4%
O=C(NCC(=O)N1CCCC1)Nc1ccc2cnccc2c1	0%
Cc1c(C(=O)Nc2ccc(N3C[C@@H](C)O[C@@H](C)C3)nc2)cccc1-c1ccc(OC(F)(F)F)cc1	?	nsP2 cell sec=-13%;CHIKV NSP2 FL=8%;Furin counter=-8%;nsP2 NS23 pep=10%;Papain counter=-10%;nsP2pro confirm=-4%;HCV NS3 4A cs=i
CCOc1ccc(CCNC(=O)c2cc3ccncc3n2Cc2cccc(C)c2)cc1OCC	i
CCOC(=O)[C@H]1O[C@@H]1C(=O)N[C@@H](CC(C)C)C(=O)NCCC(C)C	8.8µM*	nsP2 cell sec=-9%;CHIKV NSP2 FL=16µM*;Furin counter=-9%;nsP2 NS23 pep=?;Papain counter=1.2µM*;nsP2pro confirm=8µM*;HCV NS3 4A cs=i
O=C(/C=C/c1cccnc1)NCCCCC1CCN(C(=O)c2ccccc2)CC1	?	nsP2 cell sec=-28%;CHIKV NSP2 FL=18%;Furin counter=12%;nsP2 NS23 pep=i;Papain counter=-8%;nsP2pro confirm=22%;HCV NS3 4A cs=i
Cc1cc(C)nc(NC(=S)N2CCN(c3ccccn3)CC2)c1	-17%
O=C(Nc1ccc(OC(F)(F)F)cc1)c1cc2ccccn2n1	-18%
O=C(O)[C@@H]1C(=CCO)O[C@@H]2CC(=O)N12	13%[10 µM]
O=c1[nH]c2ccc(S(=O)(=O)Nc3cc(Cl)ccc3O)cc2o1	26%
O=C(c1cccc(OC2CN(CC3CC=CCC3)C2)c1)N1CCCC1 (centres undefined)	i
CCCCS(=O)c1sc2nc(-c3cccs3)cc(-c3ccccc3)c2c1N (centres undefined)	7µM*	nsP2 cell sec=19%;CHIKV NSP2 FL=-24%;Furin counter=-18%;nsP2 NS23 pep=-23%;Papain counter=?;nsP2pro confirm=14µM*;HCV NS3 4A cs=i
Cc1nc([C@](C)(O)CO)sc1-c1cnc(N)c(O[C@H](C)c2cc(F)ccc2-n2nccn2)c1	7.9µM*	nsP2 cell sec=-21%;CHIKV NSP2 FL=-15%;Furin counter=3%;nsP2 NS23 pep=-23%;Papain counter=22%;nsP2pro confirm=-12%;HCV NS3 4A cs=i
CCCCN=C(N)NC(=N)N	-6%
O=C1O[C@@H]2CN(c3ncccn3)C[C@@H]2N1CCc1ccc(F)cc1	i
O=C(Nc1ccc(OC(F)(F)F)cc1)c1nc2ccccc2nc1N1CCCCC1	?	nsP2 cell sec=37%
Oc1ccc(CNc2ccccc2C(F)(F)F)c2cccnc12	i
O=C(COc1ccccc1CNc1ccccc1)Nc1ccc(F)cc1	-49%
SMILES	nsP2pro primary	others
Cc1cccc(-c2noc([C@@H]3Cc4nc[nH]c4CN3C(=O)c3ccc(-c4ccccc4)cc3)n2)c1	i
O=C(c1ccc2ncccc2c1)N1CCOC(c2ccc(Cl)c(Cl)c2)C1 (centres undefined)	3%
CC(O)/C=C/C1(O)C(C)C(O)C(O[C@@H]2O[C@H](CO)[C@@H](O)[C@H](O)[C@H]2O)CC1(C)C (some centres undefined)	9%[10 µM]
CC(C)(O)C1CC(=O)C2(C)C(CCC3(C)C(c4ccoc4)OC(=O)C4OC432)C12CCC(=O)OC2 (centres undefined)	0.86µM*	nsP2 cell sec=2%[17.6 µM];CHIKV NSP2 FL=?;Furin counter=6%[17.3 µM];nsP2 NS23 pep=-19%[17.2 µM];Papain counter=-8%[17.2 µM];nsP2pro confirm=?;HCV NS3 4A cs=?
COc1cc(CO)ccc1O[C@@H]1O[C@H](CO)[C@@H](O)[C@H](O)[C@H]1O	-1%
COc1ccc2c(O[C@H]3CC4C(=O)N(C)CCCC/C=C/[C@@H]5C[C@@]5(C(=O)NS(=O)(=O)C5CC5)NC(=O)[C@@H]4C3)cc(-c3nc(C(C)C)cs3)nc2c1C (some centres undefined)	78%
CCCCC(=O)O	-4%
c1ccc(COc2cccc(-c3nc4ccccc4s3)c2)cc1	-3%
COC(=O)C1=CC[C@H](c2ccc(C)cc2)N(S(=O)(=O)c2ccc(C)cc2)[C@@H]1c1ccc(C(C)(C)C)cc1	i
Cc1cc(NS(=O)(=O)c2cc3c(cc2N[C@@H](C)CO)NC(=O)CC3)ccc1F	-5%
C=C1C2CCC3C(CCC4[C@@]3(C)CCC[C@@]4(C)C(=O)O)(C2)[C@@H]1OC(=O)/C(C)=C\C (some centres undefined)	1.4µM*	nsP2 cell sec=6%[17.6 µM];CHIKV NSP2 FL=15%[17.3 µM];Furin counter=-13%[17.3 µM];nsP2 NS23 pep=11%[17.2 µM];Papain counter=-21%[17.2 µM];nsP2pro confirm=-20%[8.62 µM];HCV NS3 4A cs=i
O=C1NCCCCCCN[C@H]2C[C@H](c3nc(-c4cnccn4)no3)C[C@@H]12	2%
CCCOc1nccnc1NC1CCN(C(=O)c2cccnc2)CC1	i
C[S+](=O)([O-])c1ccc(-c2nnc3ccc(C(=O)NC4CCCCC4)cn23)cc1	2%
O=c1cc(-c2ccc(O)c(O)c2O)oc2ccccc12	-16%
